# Values joined by “and” are separate entries in the source; they are usually repeats but may differ in a detail not shown here. Identical values can stand only once. Active and inactive are the calls of the source. Unless noted, the rule behind the calls is not given here.
# Experiments:
# [1] = circadian clock period modulators, cell-based, LOPAC library, luminescence reporter (AID 2774); details: circadian reporter cells, at 7 µM, actives lie on both sides;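 note: values are relative to mean of DMSO wells on each plate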
# [2] = tested on: Aerobactin synthetase IucA (Klebsiella pneumoniae, hypervirulent); test: IucA enzyme inhibition, biochemical, LOPAC library, absorbance readout (AID 1346212); details: IucA enzyme assay, absorbance (OD) readout; stronger effect = lower value;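 tested at 8 µM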;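 note: 100% = no compound wells and 0% = no enzyme wells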
# [3] = tested on: Hepatitis C virus NS3 helicase; test: HCV NS3 helicase inhibitors, primary screen, biochemical, fluorescence polarization, LOPAC1280 library (AID 687035; in the data active = inhibition above about 37%); details: Purified HCV NS3 helicase, Cy5-dT15 ssDNA binding fluorescence polarization; stronger effect = higher value; concentration not given here
# [4] = Cy5 fluorescence quenching or enhancement artefacts, artefact control for HCV NS3 helicase inhibitor project, biochemical, LOPAC1280 (AID 687037); details: Cy5-DNA-NS3h complex fluorescence interference counterscreen
# [5] = sensitizers of A549 cells to miR-34 induction, primary screen, imaging, A549 dox-inducible miR-34, nuclei and caspase counts (AID 1347080;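 active = compounds whose cell count with miR-34 switched on is under 0.7 times the count with it off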); details: A549 miR-34 inducible, Hoechst nuclei count, 48 h
# [6] = viability rescue of complex I mutant cybrids, primary screen, cell-based, galactose medium, ATP luminescence (AID 1645843;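 active = z-score of at least 1.8 in each of two replicates, scored against plate mean and spread of sample wells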;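 note: positive z means more ATP and so rescue of galactose-driven cybrid death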); details: complex I mutant cybrid cells, 72 h, stronger effect = higher value
# [7] = liver-stage malaria parasite growth inhibition, primary screen, cell-based, HepG2, luciferase luminescence, HepG2 viability (AID 624349; in the data active = parasite load remaining mostly below about 12%, no sharp cut-off; inactive = mostly above about 10%;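 note: 100% = mean of DMSO negative control wells on the same plate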); details: P. berghei liver stage in HepG2, luciferase luminescence, concentration not given here; parasite load remaining: stronger effect = lower value; viability: measured here: HepG2 viability without parasites
# [8] = phospholipid biosynthesis inhibitors in animal cells, primary screen, cell-based, LOPAC library, screen 4 (AID 1347384); details: phospholipid biosynthesis inhibition screen, at 10 µM
# [9] = measured here: relative caspase fold change +Dox/-Dox
# [10] = measured here: total cells with miR-34 induction, stronger effect = lower value
# [11] = measured here: total cells without miR-34 induction
structure (smiles),measurement,setting,value
COc1cc(C=C(C#N)C#N)cc(O)c1O,period change,[1],-0.12 h (inactive)
same,remaining activity,[2],117% (inactive)
CCN(CC)c1ncnc2c1ncn2[C@@H]1O[C@H](COP(=O)(O)OP(=O)(O)C(Br)(Br)P(=O)(O)O)[C@@H](O)[C@H]1O,period change,[1],0.205 h (inactive)
same,inhibition,[3],-1% (inactive)
same,fluorescence ratio (interference),[4],1 (inactive)
same,remaining activity,[2],110% (inactive)
same,fold change,[5]; stronger effect = lower value,1.01 (inactive)
same,fold change,[5]; [9],2.23
same,cell count,[5]; [10],10400
same,cell count,[5]; [11],10200
same,z-score,[6],0.37 (inactive)
CCCN(CCC)C(=O)Cc1c(-c2ccc(Cl)cc2)nc2c(Cl)cc(Cl)cn12,period change,[1],-0.05 h (inactive)
same,remaining activity,[2],120% (inactive)
CCc1c(C(=O)OC)ncc2[nH]c3cc(OC)c(OC)cc3c12,period change,[1],0.185 h (inactive)
same,remaining activity,[2],93% (inactive)
O=P(O)(O)C(Cl)(Cl)P(=O)(O)O,period change,[1],-0.115 h (inactive)
same,inhibition,[3],-2% (inactive)
same,fluorescence ratio (interference),[4],1 (inactive)
same,remaining activity,[2],94.8% (inactive)
same,fold change,[5]; stronger effect = lower value,0.966 (inactive) and 0.892 (inactive)
same,fold change,[5]; [9],1.44 and 0.98
same,cell count,[5]; [10],9450 and 9630
same,cell count,[5]; [11],9790 and 10800
same,z-score,[6],1.8 (inactive) and 0.645 (inactive)
C[C@H]1OC[C@@H](C[N+](C)(C)C)O1,period change,[1],-0.07 h (inactive)
same,remaining activity,[2],81.5% (inactive)
CCCN1CCC[C@@H](c2cccc(C#N)c2)C1,period change,[1],-0.025 h (inactive)
same,remaining activity,[2],122% (inactive)
Clc1ccc(C(c2ccc(Cl)cc2)n2cc[n+](CC(OCc3ccc(Cl)cc3Cl)c3ccc(Cl)cc3Cl)c2)cc1 (configuration not stated),period change,[1],-0.26 h (inactive)
same,inhibition,[3],-3% (inactive)
same,fluorescence ratio (interference),[4],0.9 (inactive)
same,remaining activity,[2],106% (inactive)
same,fold change,[5]; stronger effect = lower value,0.883 (inactive)
same,fold change,[5]; [9],1.87
same,cell count,[5]; [10],1420
same,cell count,[5]; [11],1610
same,z-score,[6],-1.52 (inactive)
CC1Cc2cc3c(cc2C(c2ccc(N)cc2)=NN1)OCO3 (configuration not stated),period change,[1],0.09 h (inactive)
same,remaining activity,[2],102% (inactive)
COC(=O)c1cc2c(cn1)[nH]c1ccccc12,period change,[1],0.035 h (inactive)
same,remaining activity,[2],104% (inactive)
O=[N+]([O-])/C=C/c1ccc2c(c1)OCO2,parasite load remaining,[7],42.5% (inactive)
same,viability,[7],65.7%
same,inhibition,[3],-1% (inactive)
same,fluorescence ratio (interference),[4],1 (inactive)
same,remaining activity,[2],107% (inactive)
same,fold change,[5]; stronger effect = lower value,1.45 (inactive)
same,fold change,[5]; [9],0.546
same,cell count,[5]; [10],2000
same,cell count,[5]; [11],1380
same,outcome,[8],inactive
same,z-score,[6],-0.995 (inactive)
CNC(=O)OCC[N+](C)(C)C,period change,[1],-0.01 h (inactive)
same,remaining activity,[2],109% (inactive)
CCCCCCC(C)(C)c1ccc([C@@H]2C[C@H](O)CC[C@H]2CCCO)c(O)c1,period change,[1],0.01 h (inactive)
same,inhibition,[3],-4% (inactive)
same,fluorescence ratio (interference),[4],1 (inactive)
same,remaining activity,[2],106% (inactive)
same,fold change,[5]; stronger effect = lower value,0.915 (inactive)
same,fold change,[5]; [9],0.979
same,cell count,[5]; [10],5170
same,cell count,[5]; [11],5640

# Reference: PubChem BioAssay
